# Target: NUP54
# Assay: pooled miR-30 sensor sort-seq; sequence = guide strand
# Conditions: shRNA
# Also: reference of the scale not given here.
row,Sequence,sensor-assay potency score (higher = more potent)
1,ATAAATAACAACTTCTGTCTGA,1.09
2,TTCTAGATCGTCTTTAATGATG,-1.29
3,TAAACCAGTACTAGTTCCCGTT,-0.284
4,TACAGATGTAGTTTGATTCTTT,0.197
5,TAATGTAGTTTGCTGCTGCTGC,0.262
6,TAAATAACAACTTCTGTCTGAT,0.552
7,TTATATCTTCTAGATCGTCTTT,-0.236
8,TTGTTGTTTCAAATGCTGCTTG,0.0156
9,TATATCTTCTAGATCGTCTTTA,0.519
10,TACATTTACAGTAAGGGTCTGG,0.14
11,TTCCTGTTTGATTAGGACCTGT,0.0888

# Target: NUTF2
# Assay: as above
# Conditions: shRNA
row,Sequence,sensor-assay potency score (higher = more potent)
1,TACTAGAGCAACTTGTCAGTAG,0.355
2,TGCAACTAGTCTAGCATCCAAA,-1.42
3,TACAACACAAACTTCTCCCGTC,0.549
4,TTTTGCATTACTTAAGTCTTTC,-0.669
5,TTAATAGGAACATCTGGTGGAA,-0.0861
6,TTCTTTAATAGGAACATCTGGT,-0.647
7,TAATAGGAACATCTGGTGGAAC,-1.27
8,TATCATTATCAAATAACTGGTA,0.126
9,TAGTAATGTTGAATGAAGCTGG,0.656
10,TTCTCCTTCACTTCTTTGGGTT,-0.477
11,TTTAATAGGAACATCTGGTGGA,0.705

# Source: the OligoGym collection
